Assay [1] is described as follows: small molecules captured by biotinylated probe aFSTL3 – biochemical, small-molecule microarray, fluorescence 635/667, stem cell growth factor project, primary screen (AID 1064).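 Also: measures binding of the biotinylated anti-FSTL3 antibody to printed compounds.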 Conditions: higher = more signal.
Assay [2] in a line: binders from COS7 lysate, DM2A8 probe, primary screen, torsin A project, cell lysate, small-molecule microarray, fluorescence 635/667 (AID 1065). Conditions: higher = more signal, COS7 lysate expressing mutant human TOR1A.
The nature of assay [3]: small molecules captured by biotinylated probe aFGF2 – biochemical, small-molecule microarray, fluorescence 635/667, stem cell growth factor project, primary screen (AID 1067).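 Also: measures binding of biotinylated aFGF2 protein to printed compounds on slides; z-score merges feature fluorescence and signal-to-noise across triplicate slides.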 Conditions: higher = more signal.
Assay [4] can be described thus: small molecules captured by biotinylated probe aFGF10 – biochemical, small-molecule microarray, fluorescence 635/667, stem cell growth factor project, primary screen (AID 1071).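 Also: score merges 667 nm spot intensity and signal to noise from triplicate slides.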 Conditions: higher = more signal.
Assay [5] deals with Neurogenic locus notch homolog protein 2 (Homo sapiens) (UniProt Q04721). Briefly: small molecules binding Notch2 protein – biochemical, small-molecule microarray, 635 nm fluorescence, stem cell growth factors, primary screen (AID 1073). Conditions: higher = more signal.
The target of assay [6] is Pro-neuregulin-1, membrane-bound isoform (Homo sapiens) (UniProt Q02297). Briefly: small molecules binding neuregulin-1 protein – biochemical, small-molecule microarray, fluorescence 635/667, psychiatric disease protein project, primary screen (AID 1075).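 Also: score combines 667 nm spot fluorescence with signal to noise.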 Conditions: NRG1 binding, 635 nm fluorescence, higher = more signal.
In assay [7] the test system is Neuregulin-1 EGF-like domain. Description: small molecules binding NRG1 EGF domain – biochemical, small-molecule microarray, 635 nm fluorescence, primary screen (AID 1081).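 Also: binding of the protein to compounds printed on small-molecule microarray slides.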 The following applies: higher = more signal.
Assay [8] in a line: FRG1 expression reporter modulators in myotubes – cell-based, C2C12 myotubes, firefly/Renilla luciferase, luminescence, FRG1 inhibition for FSHD, primary screen (AID 1084). The following applies: FRG1 promoter luciferase, higher = more signal, called active from +8 up or from −8 down.
Assay [9] can be described thus: small molecules captured by biotinylated probe aFST – biochemical, small-molecule microarray, fluorescence 635/667, stem cell growth factor project, primary screen (AID 1086).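 Also: score merges 667 nm fluorescence with signal-to-noise of each printed compound spot.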 Conditions: higher = more signal.
Assay [10] in a line: binders of probe aHhip on microarray, primary screen, stem cell growth factor project, biochemical, small-molecule microarray, fluorescence 635/667 (AID 1087).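 Also: score merges spot fluorescence at 667nm with spot signal to noise ratio.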 The following applies: higher = more signal.
For assay [11], the system named is PRMT1 (protein arginine N-methyltransferase 1). Description: small molecules binding arginine methyltransferase PRMT1 – biochemical, small-molecule microarray, 635 nm fluorescence, primary screen (AID 1088).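 Also: binding of Prmt1 protein to compounds spotted on small-molecule microarray slides.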 The following applies: higher = more signal.
Assay [12] is described as follows: growth effects on S. cerevisiae YJM789 – YJM789 clinical isolate, OD600, 24 h, basal, primary screen (AID 1089).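 Also: growth of clinical yeast isolate S. cerevisiae YJM 789 seeded 1000 cells per well; test concentration not given here.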 The following applies: higher = more signal, called active from +8 up or from −8 down.
Assay [13] can be described thus: S. pombe growth modifiers, basal conditions – strain 972, OD600, 24 h, no modulator, primary screen (AID 1090).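 Also: basal condition with compound alone and no growth modifier present; test concentration not given here.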 The following applies: S. pombe 972 growth, higher = more signal, called active from +8 up or from −8 down.
Assay [14] is described as follows: budding yeast growth modifiers under rapamycin – strain BY4716, OD600, 96 h, primary screen (AID 1091). Also: test concentration not given here. The following applies: S. cerevisiae BY4716 + rapamycin, higher = more signal, called active from +8 up or from −8 down.
Assay [15] addresses Torsin-1A-interacting protein 2 (Homo sapiens) (UniProt Q8NFQ8). Briefly: small molecules binding lysate-expressed LULL1 – cell lysate, human LULL1 lysate, 635/667 nm fluorescence, primary screen (AID 1092).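 Also: probe is lysate of COS7 cells overexpressing human LULL1; score merges per-feature 667 nm fluorescence with signal-to-noise.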 The following applies: small-molecule microarray, hLULL1 lysate binding, 635 nm fluorescence; higher = more signal.
A short description of assay [16]: optical density change of DRC41 E. coli – strain DRC41, OD650, 24 h, E. coli filamentation project, primary screen (AID 1093).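 Also: MC1000 strain lacking acrAB efflux and sulA so SOS filamentation is blocked; test concentration not given here.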 The following applies: E. coli DRC41 growth, higher = more signal, called active from +8 up or from −8 down.
Assay [17] is described as follows: probe aLefty2 binding to arrayed compounds – biochemical, biotinylated probe, 635/667 nm fluorescence, primary screen (AID 1094).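 Also: score merges spot fluorescence near 667 nm with spot signal-to-noise ratio.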 The following applies: small-molecule microarray, higher = more signal.
The subject of assay [18] is Noggin (protein binding on small-molecule microarray). Briefly: small molecules binding Noggin protein – biochemical, 635/667 nm fluorescence, primary screen (AID 1095).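 Also: score merges 667 nm feature fluorescence with signal to noise over triplicate slides.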 Conditions: 635 nm fluorescence, higher = more signal.
Assay [19] deals with Neurogenic locus notch homolog protein 3 (Homo sapiens) (UniProt Q9UM47). Description: small molecules binding NOTCH3 protein – biochemical, 635/667 nm fluorescence, primary screen (AID 1096). The following applies: small-molecule microarray, 635 nm fluorescence, higher = more signal.
Assay [20] in a line: probe aEGFR binding to arrayed compounds – biochemical, biotinylated probe, 635/667 nm fluorescence, primary screen (AID 1097).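 Also: probe is a biotinylated anti-EGFR antibody binding compounds printed on slides; score combines fluorescence near 667 nm and signal to noise of each spot.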 The following applies: small-molecule microarray, higher = more signal.

The source made the active and inactive calls.

Sequence of Neurogenic locus notch homolog protein 3 (Homo sapiens) (Q9UM47 whole entry, looked up): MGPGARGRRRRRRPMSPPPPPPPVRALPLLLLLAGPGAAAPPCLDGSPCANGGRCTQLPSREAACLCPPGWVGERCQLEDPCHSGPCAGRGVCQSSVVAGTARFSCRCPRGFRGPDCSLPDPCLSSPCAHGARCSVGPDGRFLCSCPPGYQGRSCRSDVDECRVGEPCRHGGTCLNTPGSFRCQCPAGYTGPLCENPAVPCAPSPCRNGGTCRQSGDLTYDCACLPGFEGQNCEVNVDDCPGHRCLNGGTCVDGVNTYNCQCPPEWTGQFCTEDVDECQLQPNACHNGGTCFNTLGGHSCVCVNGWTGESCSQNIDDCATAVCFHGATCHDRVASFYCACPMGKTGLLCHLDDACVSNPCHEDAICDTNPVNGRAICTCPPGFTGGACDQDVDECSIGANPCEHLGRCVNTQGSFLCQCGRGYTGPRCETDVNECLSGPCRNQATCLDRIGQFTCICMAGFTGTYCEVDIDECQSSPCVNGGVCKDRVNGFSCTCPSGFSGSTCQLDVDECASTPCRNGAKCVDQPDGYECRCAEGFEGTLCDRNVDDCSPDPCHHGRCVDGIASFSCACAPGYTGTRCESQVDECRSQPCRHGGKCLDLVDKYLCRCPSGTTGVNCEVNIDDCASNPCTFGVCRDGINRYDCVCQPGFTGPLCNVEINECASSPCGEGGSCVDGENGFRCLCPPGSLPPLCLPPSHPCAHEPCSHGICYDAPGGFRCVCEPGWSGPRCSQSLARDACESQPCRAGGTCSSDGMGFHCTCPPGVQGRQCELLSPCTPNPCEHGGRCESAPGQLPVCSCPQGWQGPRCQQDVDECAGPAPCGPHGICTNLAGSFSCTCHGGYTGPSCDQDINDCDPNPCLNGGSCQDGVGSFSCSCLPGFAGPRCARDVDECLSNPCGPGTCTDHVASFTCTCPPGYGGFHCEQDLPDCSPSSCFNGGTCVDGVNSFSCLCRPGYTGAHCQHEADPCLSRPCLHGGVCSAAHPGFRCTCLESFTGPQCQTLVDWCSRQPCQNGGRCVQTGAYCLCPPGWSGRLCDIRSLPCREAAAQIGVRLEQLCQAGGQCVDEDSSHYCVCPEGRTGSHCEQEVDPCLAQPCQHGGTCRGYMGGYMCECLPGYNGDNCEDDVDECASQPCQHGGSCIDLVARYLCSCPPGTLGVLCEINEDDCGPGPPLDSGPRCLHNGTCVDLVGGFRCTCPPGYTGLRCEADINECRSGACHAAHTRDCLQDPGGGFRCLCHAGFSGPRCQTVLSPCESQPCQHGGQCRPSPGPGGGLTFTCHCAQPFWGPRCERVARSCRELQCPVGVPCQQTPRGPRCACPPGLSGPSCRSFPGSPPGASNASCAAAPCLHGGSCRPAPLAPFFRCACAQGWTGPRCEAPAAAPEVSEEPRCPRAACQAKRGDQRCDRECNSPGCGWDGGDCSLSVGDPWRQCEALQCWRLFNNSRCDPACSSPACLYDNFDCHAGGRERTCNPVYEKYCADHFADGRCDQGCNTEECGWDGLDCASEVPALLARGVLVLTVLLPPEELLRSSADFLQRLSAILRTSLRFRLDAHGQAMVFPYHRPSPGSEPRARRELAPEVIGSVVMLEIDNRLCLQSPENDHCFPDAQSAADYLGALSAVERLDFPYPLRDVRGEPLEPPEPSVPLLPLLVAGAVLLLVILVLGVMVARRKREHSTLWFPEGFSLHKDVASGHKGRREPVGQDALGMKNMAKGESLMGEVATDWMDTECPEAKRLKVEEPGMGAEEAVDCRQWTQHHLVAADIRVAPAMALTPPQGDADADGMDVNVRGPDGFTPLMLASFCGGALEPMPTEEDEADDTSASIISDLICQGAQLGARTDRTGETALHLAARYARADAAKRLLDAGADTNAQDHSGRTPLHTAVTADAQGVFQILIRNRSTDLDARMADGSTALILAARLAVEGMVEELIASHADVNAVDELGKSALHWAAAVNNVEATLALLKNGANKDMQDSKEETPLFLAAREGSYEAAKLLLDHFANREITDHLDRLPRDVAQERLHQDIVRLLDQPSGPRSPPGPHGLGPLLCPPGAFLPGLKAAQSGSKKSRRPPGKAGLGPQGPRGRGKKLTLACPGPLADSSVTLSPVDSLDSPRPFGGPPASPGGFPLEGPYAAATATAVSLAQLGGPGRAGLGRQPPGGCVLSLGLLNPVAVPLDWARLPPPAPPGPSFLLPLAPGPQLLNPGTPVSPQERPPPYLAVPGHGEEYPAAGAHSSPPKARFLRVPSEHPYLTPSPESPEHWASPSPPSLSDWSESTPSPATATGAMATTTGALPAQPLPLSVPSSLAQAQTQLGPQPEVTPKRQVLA
Sequence of Pro-neuregulin-1, membrane-bound isoform (Homo sapiens) (Q02297 whole entry, looked up, the tested form may be a part, canonical isoform): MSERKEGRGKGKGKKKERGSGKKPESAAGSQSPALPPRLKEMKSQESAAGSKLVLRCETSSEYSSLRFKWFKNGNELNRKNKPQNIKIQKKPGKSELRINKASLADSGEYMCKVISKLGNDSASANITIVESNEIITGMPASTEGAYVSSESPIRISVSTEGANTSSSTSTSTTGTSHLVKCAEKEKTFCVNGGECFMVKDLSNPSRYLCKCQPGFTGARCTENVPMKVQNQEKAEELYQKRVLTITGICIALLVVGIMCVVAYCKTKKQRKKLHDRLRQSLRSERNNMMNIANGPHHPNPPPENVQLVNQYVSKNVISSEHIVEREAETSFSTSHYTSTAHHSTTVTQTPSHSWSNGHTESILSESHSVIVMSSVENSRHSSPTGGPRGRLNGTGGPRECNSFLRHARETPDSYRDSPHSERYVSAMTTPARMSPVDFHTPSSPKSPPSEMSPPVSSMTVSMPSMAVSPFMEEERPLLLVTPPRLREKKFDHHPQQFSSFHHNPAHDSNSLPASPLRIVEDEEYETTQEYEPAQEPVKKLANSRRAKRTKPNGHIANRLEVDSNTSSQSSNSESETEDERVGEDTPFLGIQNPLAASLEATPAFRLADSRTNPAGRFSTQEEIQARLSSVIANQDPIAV
Sequence of Torsin-1A-interacting protein 2 (Homo sapiens) (Q8NFQ8 whole entry, looked up): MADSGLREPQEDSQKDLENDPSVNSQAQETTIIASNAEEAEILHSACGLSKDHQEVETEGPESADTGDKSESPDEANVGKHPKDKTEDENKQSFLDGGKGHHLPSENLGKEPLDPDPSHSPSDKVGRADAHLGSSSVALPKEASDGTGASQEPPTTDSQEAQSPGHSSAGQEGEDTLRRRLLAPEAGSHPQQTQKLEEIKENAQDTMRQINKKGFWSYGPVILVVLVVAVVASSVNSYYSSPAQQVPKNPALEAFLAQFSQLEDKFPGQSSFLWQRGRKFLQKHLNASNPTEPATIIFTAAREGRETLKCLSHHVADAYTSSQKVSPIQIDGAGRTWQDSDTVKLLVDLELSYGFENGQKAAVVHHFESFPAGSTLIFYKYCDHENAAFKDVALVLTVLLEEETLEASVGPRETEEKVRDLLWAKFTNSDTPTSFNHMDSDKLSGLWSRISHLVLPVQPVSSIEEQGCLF

Take `COCCOC(=O)N1C(=O)[C@@]2(c3ccccc31)[C@H](c1ccccc1OCCO)N1[C@H](c3ccccc3)[C@H](c3ccccc3)OC(=O)[C@H]1[C@@H]2C(=O)N1CCCCCCC1`: the composite z-score in assay [1] is 4.11; in assay [2], 2.32; in [3], 0.959; in [4], 1.32; in assay [5] it was 1.78; in assay [6] it was 2.25. For the same molecule, the composite z-score is 1.39 in assay [7]; 3.36 in assay [9]; 2.53 in assay [10]; 1.54 in [11]; 4.47 in assay [15]; 1.97 in [17]. Further, the composite z-score in [18] was 1.78; in assay [19], 1; in [20], 1.48. The z-score in [8] was -3.81 (inactive); in assay [12] it was 1.3 (inactive); in [13] it was 1.35 (inactive); in assay [14], 5.52 (inactive); in [16], -0.489 (inactive).

Turning to `Cc1ccccc1C(O)C1C=CC2C(=O)N(c3ccccc3)C(=O)C2N1Nc1ccc([N+](=O)[O-])cc1` (stereo not given), the composite z-score in assay [1] is -0.0848; in [2] it was 0.804; in assay [3], -0.0271; in assay [4], 0.681; in assay [5], 1.07; in [6], 1.87. Further, the composite z-score in assay [7] was 1.27; in assay [9], 0.886; in assay [10] it was -0.189; in assay [11], 1.45; in assay [15], 3.39; in [17] it was 0.0839. The composite z-score in [18] worked out at 0.327; in assay [19], 1.05; in assay [20], 0.156. Further, the z-score was -1.24 (inactive) in assay [8]; -0.715 (inactive) in assay [12]; 0.796 (inactive) in assay [13]; 2.67 (inactive) in [14]; 0.13 (inactive) in assay [16].

`CS(=O)(=O)CCOC(=O)C1=CC(CCCO)=CC(C2CC2)N(Cc2cccc(OC(F)(F)F)c2)C=C1C(=O)OCCS(C)(=O)=O` (stereo not given): the composite z-score in assay [1] was -0.527; in [2], 0.314; in [3], -0.0734; in assay [4] it was 0.147; in [5] it was -0.116; in [6] it was 1.07. The composite z-score in assay [7] was 0.897; in assay [9], 0.0187; in assay [10] it was -0.0994; in assay [11] it was 0.757; in [15], 2.29; in assay [17] it was 0.203. Further, the composite z-score was -0.0678 in assay [18], 0.0213 in assay [19] and -0.106 in assay [20]. The z-score was 0.677 (inactive) in assay [8]; -0.725 (inactive) in [12]; -2.34 (inactive) in assay [13]; -1.75 (inactive) in [14]; -0.917 (inactive) in [16].

`COCCOC(=O)N1C(=O)[C@@]2(c3cc(C#CC4=CCCCC4)ccc31)[C@H](C(=O)N1CCCCCCC1)[C@H]1C(=O)O[C@H](c3ccccc3)[C@H](c3ccccc3)N1[C@@H]2c1ccc(OCCO)cc1`: the composite z-score was 1.77 in [1]; 0.399 in [2]; 0.316 in assay [3]; 0.5 in assay [4]; 0.891 in assay [5]; 0.455 in assay [6]. In addition, the composite z-score came to 1.1 in assay [7]; 1.36 in assay [9]; 0.739 in assay [10]; 1.22 in assay [11]; 0.973 in assay [15]; 0.726 in assay [17]. In addition, the results for the composite z-score in assay [18], in assay [19] and in assay [20] were 1.52, 1.06 and 0.265, respectively. The z-score in assay [8] is 1.06 (inactive); in assay [12] it was 0.175 (inactive); in [13], -0.534 (inactive); in assay [14], 1.62 (inactive); in assay [16], -0.909 (inactive).

For the molecule `COCCCNC(=O)[C@@]1(c2ccc([N+](=O)[O-])cc2)CC(=O)N(CC23CC4CC(CC(C4)C2)C3)[C@@H]1c1ccc(CO)cc1I`, the composite z-score was 0.456 in [1]; -0.243 in assay [2]; -0.034 in assay [3]; 0.246 in [4]; 0.218 in [5]; 1.13 in [6]. For the same molecule, the composite z-score was 1.3 in assay [7]; 0.15 in [9]; -0.236 in [10]; 1.3 in [11]; 1.75 in assay [15]; 0.0283 in assay [17]. The composite z-score was 0.26 in assay [18], 0.341 in [19] and -0.183 in assay [20]. Besides, the z-score is -2.2 (inactive) in assay [8]; 1.01 (inactive) in assay [12]; 1.08 (inactive) in [13]; 4.92 (inactive) in [14]; -0.254 (inactive) in assay [16].

The record behind these values is PubChem BioAssay.
